Shown are actives, neighbours in structure and some others; about 3.6% of the full set was active somewhere.
mHTT-CaM PPI inh: mutant huntingtin-calmodulin interaction inhibitors – biochemical, AlphaScreen, primary screen. P42858. AlphaScreen His-mHTT/GST-CaM binding, luminescence. inhibition, % at 15 µM. 190,000 tested, 3.6% active;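 also: 0% = both proteins with DMSO and 100% = one protein alone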
Pf apPOL block: Pf-apPOL inhibitors, biochemical, fluorescence. Recombinant Pf-apPOL, molecular beacon fluorescence, 1.5 h. AID 1794808, 2022. 210,000 tested, 0.25% active. inhibition, % at 10 µM. Plasmodium falciparum apicoplast DNA polymerase (apPOL)
* = called active by the depositor; i = inactive; . = not tested or not shown. Rule as the data show it: active = inhibition above about 50%; inactive = the rest.

SMILES	mHTT-CaM PPI inh	Pf apPOL block
CC(=O)Nc1ccc(Nc2cc(C(C)C)c(O)c(C(C)C)c2)cc1	74*	3
CN(Cc1ccccc1)S(=O)(=O)c1ccc(C(=O)Nc2nc(-c3ccccn3)cs2)cc1	50	-3
CCN(C(=O)c1ccc2[nH]c3c(c2c1)CN(C(C)=O)CC3)c1cccc(C)c1	84*	-4
O=C(Cc1noc2ccccc12)Nc1cccc(-c2ccc(N3CCCC3)nn2)c1	67*	-29
COc1ccc(S(=O)(=O)n2cnc3ccccc32)cc1[N+](=O)[O-]	-2	10
COc1ccc(NC2=CC(=NS(=O)(=O)c3ccc(Cl)cc3)c3ccccc3C2=O)cc1	35	0
Cc1cccc(Nc2nccc(C3CCCN(C(=O)C4CCCO4)C3)n2)c1 (configuration not stated)	74*	-3
COc1cc(CNC(Cc2ccccc2)c2ccccc2)c([N+](=O)[O-])cc1OC (configuration not stated)	19	-4
O=c1c(Cl)c(O)c2ccccc2n1Cc1ccccc1	.	24
O=C(CN1CCN(C2c3ccccc3-c3ccccc32)CC1)Nc1cccc(C(F)(F)F)c1	-6	-1
CCc1ccccc1S(=O)(=O)N1CCc2c(c(-c3nc(-c4ccccc4)no3)nn2C)C1	-3	-4
COc1ccc(C2=N/C(=C\c3ccc(Cl)cc3)C(=O)O2)cc1Br	0	-1
COc1ccc(NC(=O)N(Cc2ccco2)C(C)c2ccco2)c(OC)c1 (configuration not stated)	11	-12
O=C(c1ccc(F)cc1)N1CCC(CCNS(=O)(=O)c2ccccc2F)CC1	27	0
COc1ccccc1N(C)c1cc2c(c3c1ccn3C)C1CCC2C1 (configuration not stated)	83*	2
CCc1ccc(C(=O)CSc2nc3ccccc3c(=O)n2C)cc1	-5	-2
CC(Oc1ccccc1)C(=O)NCC1CCN(C(=O)NC(C)(C)C)CC1 (configuration not stated)	-3	0
COc1cc(/C=C2\C(=O)ON=C2C)cc(Cl)c1OCc1ccc(C)cc1	95*	0
O=C(Nc1ccc2nsnc2c1)N1CCOCC1	-2	2
Cc1ccc(C(=O)O/N=C(\N)c2cccnc2)cc1Cl	i	-2
CC1=NN(c2cccc(Br)c2)C(=O)/C1=C/c1ccc(N(C)C)cc1	24	-5
Cc1nnc(NS(=O)(=O)Cc2ccccc2)s1	1	56*
O=C(NCC1CCN(c2cc(-c3ccncc3)[nH]n2)CC1)c1ccncc1	10	8
Cn1nc(-c2nc(-c3ccccc3)no2)c2c1CCN(C(=O)c1cccs1)C2	21	0
CCN(CC)CCC(c1ccc2c(c1)OCO2)c1c(OC)cc(OC)c2c(C)cc(=O)oc12 (configuration not stated)	30	-14
SMILES	mHTT-CaM PPI inh	Pf apPOL block
Cc1nc2c(C(=O)NCc3ccccc3Cl)c[nH]n2c(=O)c1Cc1ccccc1F	31	-10
N#C/C(=C\c1cc2c(cc1Br)OCO2)c1nc2ccccc2[nH]1	8	-1
CC(C)n1c(=O)c(NCc2ccc(F)c(Cl)c2)nc2ccncc21	87*	-16
Cc1ccc2c(c1)c1c3n2CCN(C(=O)CN2CCN(C(=O)c4ccco4)CC2)C3CCC1 (configuration not stated)	57*	-1
COc1ccc(C(=O)COc2ccc(C)c(C)c2)cc1	-56	0
COc1cc(OC)cc(C(=O)N2CCc3c(c(C(=O)NCc4ccccc4)nn3C)C2)c1	75*	-3
Cn1c(N2CCC(C(=O)N3CCN(c4ccccc4F)CC3)CC2)cc(=O)n(C)c1=O	27	1
COc1ccc(C=C2Oc3c(ccc4c3CN(Cc3ccncc3)CO4)C2=O)cc1	58*	-22
O=C(NCc1ccccc1F)c1cc2n(n1)C(C(F)(F)F)CC(c1ccco1)N2 (configuration not stated)	-3	-3
O=C(NCc1ccccc1F)C1CCCN(c2nnc3c(Cl)cccn23)C1 (configuration not stated)	13	-11
COc1ccccc1CN1CCN(C(=O)C2CCc3nc(N4CCCC4)ncc3C2)CC1 (configuration not stated)	16	-1
CN(C)c1ccc2c(c1)OC(N)=C(C#N)C2c1cc(Br)cs1 (configuration not stated)	53*	-5
CCOc1ccc(N2CC(c3nnc(NC(=O)c4ccccc4)o3)CC2=O)cc1 (configuration not stated)	82*	-3
CCOc1ccc(N(CC)C(=O)c2nc(C)n(C3CCN(S(C)(=O)=O)CC3)c2C)cc1	12	-4
Cc1ccc2ccc(C(Nc3ccccn3)c3cccnc3)c(O)c2n1 (configuration not stated)	73*	-6
O=C(O)C1C2CC3C1C(=O)Oc1ccccc1C1c4sc(=O)[nH]c4SC2C13 (configuration not stated)	-3	2
Cc1ccc(C(C)C)c(OCCCn2c(CO)nc3ccccc32)c1	65*	-6
O=C(CN1CCN(S(=O)(=O)c2ccc(F)cc2)CC1)Nc1cc(Cl)ccc1Cl	-8	-8
